Assay results from the supplement of paper PMC12340641.
Structures can show the parent of a compound that is named as a salt.

Test system: HEK293FT dCK*-only
Test: relative growth in counter assay (no AraC = 100%, AraC + DMSO = 0%); higher = more growth rescue independent of IKZF1
Conditions: compound concentration: 5 uM; AraC concentration: 0.3 uM; overnight pretreatment + 4 days AraC
Summary of the method: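 Counter assay in HEK293FT cells expressing dCK* alone (300/well, 384-well). Cells received 5 μM compound 2 h after seeding, then after overnight at 37 °C a nucleoside suicide substrate at 0.3 μM plus medium for 4 days. On day 5, Hoechst 33342-stained nuclei were counted by imaging. Relative growth was normalised per plate to wells without suicide substrate (100%) and substrate plus vehicle (0%).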

Structure (SMILES)	relative growth in counter assay [%]
CO[C@H]1/C=C/O[C@@]2(C)Oc3c(C)c(O)c4c(O)c(cc(O)c4c3C2=O)NC(=O)/C(C)=C\C=C\[C@H](C)[C@H](O)[C@@H](C)[C@@H](O)[C@@H](C)[C@H](OC(C)=O)[C@@H]1C [Rifamycin SV Sodium]	2.23
Nc1ccc2cc3ccc(N)cc3nc2c1	-35.1
CO[C@H]1C[C@@H]2CC[C@@H](C)[C@@](O)(O2)C(=O)C(=O)N2CCCC[C@H]2C(=O)O[C@H]([C@H](C)C[C@@H]2CC[C@@H](O)[C@H](OC)C2)CC(=O)[C@H](C)/C=C(\C)[C@@H](O)[C@@H](OC)C(=O)[C@H](C)C[C@H](C)/C=C/C=C/C=C/1C [Rapamycin]	-20.8
[2H]C([2H])([2H])C(O)(CCO[C@@H](C)[C@H]1CC[C@H]2/C(=C/C=C3/C[C@@H](O)C[C@H](O)C3=C)CCC[C@]12C)C([2H])([2H])[2H] [maxacalcitol]	9.68
COC(=O)/C=C/c1cc(O)ccc1O [erbstatin-analog]	-32.8
CN1CCC[C@@H]1CCO[C@](C)(c1ccccc1)c1ccc(Cl)cc1 [Clemastine Fumarate]	4.09
O=C1[C@H]2CCCC[C@H]2C(=O)N1CCCCN1CCN(c2nsc3ccccc23)CC1 [Perospirone]	19.5
CC[N+](C)(CC)CCC[n+]1c(-c2ccccc2)c2cc(N)ccc2c2ccc(N)cc21 [propidium-iodide]	-10.7
Oc1c(I)cc(Cl)c2cccnc12	-3.3
COc1cc(NC(=O)c2ccc(-c3ccc(Cl)cc3)o2)cc(OC)c1	14.9
COCCN(C(=O)c1cc(OC)c(OC)c(OC)c1)c1nc(-c2ccccc2)cs1 [eact]	-0.03
CN(C)CCOC1=Cc2ccccc2Sc2ccc(Cl)cc21 [zotepine]	2.78
CN(C)CCCN1c2ccccc2Sc2ccc(Cl)cc21 [Chlorpromazine HCl]	-6.37
Cc1ccc(-c2ccc(C)cn2)nc1 [abametapir]	4.64
C=C1C(=O)O[C@H]2[C@H]1CC/C(C)=C\CC[C@@]1(C)O[C@@H]21 [Parthenolide ((-)-Parthenolide)]	-33.7
COC(=O)Nc1nc2cc(C(=O)c3ccc(F)cc3)ccc2[nH]1	-8
C[C@@H]1CC(=O)NN=C1c1ccc(NN=C(C#N)C#N)cc1	11.2
Nc1ccc2ncnc(NCCc3ccc(Oc4ccccc4)cc3)c2c1	-8.23
CC1=C(/C=C/C(C)=C/C=C/C(C)=C/C=C/C=C(C)/C=C/C=C(C)/C=C/C2=C(C)CCCC2(C)C)C(C)(C)CCC1	-13.6

Structure (SMILES)	relative growth in counter assay [%]
c1ccc(C2(c3ccccc3)CC2=C2NCCN2)cc1 [cibenzoline]	0.23
C/C(=N/Nc1nnc2c(n1)[nH]c1c(C)cccc12)c1ccccn1	-33
Cc1ccc(/C=C2\CNC/C(=C\c3ccc(C)cc3)C2=O)cc1	-34.5
O=C(Nc1ccc2[nH]ccc2c1)c1ccccc1	-3.62
O=C(Nc1cc(C(F)(F)F)cc(C(F)(F)F)c1)Nc1c(Br)cc(Br)cc1-c1nnn[nH]1	-2.42
NC(=O)N1c2ccccc2CC(O)c2ccccc21 (stereo not drawn) [licarbazepine]	-2.99
Oc1c(Cl)cc(Cl)cc1Sc1cc(Cl)cc(Cl)c1O	-3.52
O=C(NC(NC(=S)Nc1ccc(F)c([N+](=O)[O-])c1)C(Cl)(Cl)Cl)C(c1ccccc1)c1ccccc1 (stereo not drawn)	-20.4
C=C1/C(=C\C=C2/CCC[C@]3(C)[C@@H]([C@H](C)/C=C/[C@H](C)C(C)(C)O)CC[C@@H]23)C[C@@H](O)C[C@@H]1O [Ercalcitriol]	19.8
CCc1nc(N)nc(N)c1-c1ccc(Cl)cc1	3.95
CC(=O)N(OCc1ccccc1)[C@@H]1c2cc(C#N)ccc2OC(C)(C)[C@H]1O	4.48
C[C@H]1[C@H](OC(=O)CCC(=O)O)O[C@@H]2O[C@@]3(C)CC[C@H]4[C@H](C)CC[C@@H]1[C@@]24OO3	-30
c1ccc(-c2ccc(C(c3ccccc3)n3ccnc3)cc2)cc1 (stereo not drawn)	3.99
COC(=O)C1=C(C)NC(C)=C(C(=O)OC(C)(C)CN(C)CCC(c2ccccc2)c2ccccc2)C1c1cccc([N+](=O)[O-])c1 (stereo not drawn) [lercanidipine]	-6.01
Clc1ccc2c(N3CCN(CCCN4CCN(c5ccnc6cc(Cl)ccc56)CC4)CC3)ccnc2c1	3.87
C=CCNc1c(O)cc2c(O)c1C[C@@H](C)C[C@H](OC)[C@H](O)[C@@H](C)/C=C(\C)[C@H](OC(N)=O)[C@@H](OC)/C=C\C=C(/C)C(=O)N2 [Retaspimycin (Hydrochloride)]	-34.5
Oc1c(Cl)cc(Cl)c2cccnc12	-3.56
CC[C@H](CO)Nc1nc(Nc2cccc(-c3ccccn3)c2)c2ncn(C(C)C)c2n1	-0.26
CCCCC/N=c1/ccn(Cc2ccccc2)c2ccccc12	-2.74
